# Screening results as filed in PubChem BioAssay.
# SW480 rereplic – A quantitative high throughput screen for small molecules that induce DNA re-replication in SW480 colon adenocarcinoma cells; SW480 DNA re-replication, Hoechst DNA content imaging, 48 h; Potency, µM (titrated, usually from 46.1 µM), for inactives: at the highest dose re-replication activation, actives largely listed as activators; hit rate 1.8% among 340,000; further: % of control where 0% means no effect; nearly all actives have a fitted effect of over 55% in size
#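 First, 250 cells per well were seeded. Next, compound or vehicle (23 nL) was pinned in, plates sat 48 hr at 37 C. Finally Hoechst was added for 40 min before fluorescence scanning.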
# KB-V1 MDR tox – qHTS assay for MDR1-selective chemotherapeutics: Primary screen using the drug-selected MDR subline cells KB-V1. Potency, µM (doses to about 46.1 µM), usual class: cytotoxic. hit rate 3.4% among 400,000. KB-V1 MDR cells viability, CellTiter-Glo, 72 h. AID 1347076, 2019; further: on the % scale 0 is the no-effect control and ±100 the full control effect; nearly all actives have a fitted effect of over 60% in size
#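 Drug-selected KB-V1 cells, grown in DMEM lacking phenol red with 10% FBS, receive compound titrations; after three days at 37 degrees C, surviving cell ATP is quantified by CellTiter-Glo luminescence and responses normalized and curve-fitted.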
# KB-3-1 cytotox – qHTS assay for MDR1-selective chemotherapeutics: Primary screen using the parental adenocarcinoma cell KB-3-1; KB-3-1 viability, CellTiter-Glo ATP luminescence, 72 h; Potency, µM (top dose mostly 46.1 µM), actives largely listed as cytotoxic; hit rate 1.4% among 400,000; AID 1347075, 2019; further: on the % scale 0 is the no-effect control and ±100 the full control effect; nearly all actives have a fitted effect of over 60% in size
#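 Viability of parental KB-3-1 cells, measured by CellTiter-Glo luminescence, followed a 72 h incubation at 37 °C with pinned compounds in phenol-red-free DMEM containing 10% FBS.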
# MCF10A rereplic – A quantitative high throughput screen for small molecules that induce DNA re-replication in MCF 10a normal breast cells; MCF 10A DNA re-replication, Hoechst nuclear intensity, 48 h; hit rate 2.9% among 350,000; Potency, µM (series often up to 46.1 µM), without a hit: at the highest dose activity, positive = re-replication, actives largely listed as activators; further: % of control where 0% means no effect; nearly all actives have a fitted effect of over 50% in size
# PINK1 modulator – A Quantitative High throughput Screen to Identify Chemical Modulators of PINK1 Expression | Potency, µM (top dose mostly 76.6 µM), for the others: at the highest dose activation (PINK1 increase), hits mostly activators | PINK1 immunofluorescence, high-content cytometry, 24 h | hit rate 0.2% among 410,000; active means well fitted activation curve with a large enough effect; inconclusive means small, poorly fitted or top-dose-only effect; cell line not stated here; further: % of control where 0% means no effect; nearly all actives have a fitted effect of over 65% in size
#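 PINK1 protein, normally rapidly degraded, was detected by immunofluorescence after 24 hour compound treatment of a stable cell line. Titration data (5 concentrations) came from laser-scanning cytometry, with CCCP-treated wells as controls.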
# * hit, by the source's call; i = inactive; u = inconclusive; x = no result shown; ! = not active in a repeat; [ ] = remark or other dose. Hits are enriched below; roughly 6.7% of the tested compounds scored in any of these assays. Unless noted, the call rests on the fitted dose curve; in most records, active means well fitted curve in the direction sought with a large enough effect; inconclusive means small, poorly fitted or top-dose-only effect, or another doubt; inactive means no such curve, though single readings can be large; an effect the other way counts as inactive or inconclusive. Potency means the concentration at half of the fitted maximal effect.
SMILES,SW480 rereplic,KB-V1 MDR tox,KB-3-1 cytotox,MCF10A rereplic,PINK1 modulator
CCn1cc(S(=O)(=O)c2ccccc2)c(=O)c2cc(F)c(N3CCN(c4ccccc4)CC3)cc21,x,i,i,x,-1%
CCC(CC)C(=O)Nc1nnc(SCc2cc(=O)n3cccc(C)c3n2)s1,x,x,x,x,3%
Cc1oc(-c2ccc(C(=O)NCc3ccccc3Cl)cc2)nc1CN1CCc2ccccc21,x,u,5.8µM*,x,0%
CCc1cccc(NC(=O)COC(=O)c2ccccc2OCc2ccccc2Br)c1,x,i,i,x,2%
CCn1c(O)c(N=NC(=O)c2cccs2)c2ccccc21,-1%,9.2µM*,u,13%,5%
O=c1cc(-c2ccccc2)oc2ccc(O)cc12,-11%,5.8µM*,i,-2%,-2%
Cc1ccc(NC2CCCN(C(=O)c3ccoc3C)C2)cc1C (stereo not drawn),0%,x,x,3%,-2%
O=C(NCc1cccc(Cl)c1)c1ccc2c(Cl)c3c(nc2c1)CCCC3,x,i,i,x,1%
CC(C)c1ccc(S(=O)(=O)N2CCN(C(C)C(=O)Nc3ccccc3-c3ccccc3)CC2)cc1 (stereo not drawn),2%,i,i,3%,3%
O=c1ccn([C@@H]2O[C@H](CNCc3cccn3-c3nccs3)[C@@H](O)[C@H]2O)c(=O)[nH]1,x,i,i,x,4%
COc1ccccc1NC(=O)CSC1=Nc2ccccc2C2=NC(Cc3ccccc3)C(=O)N12 (stereo not drawn),x,i,i,x,1%
O=C(CSc1ccc2c(c1)OCCO2)Nc1ccccc1,x,u,i,x,0%
Nc1nc(-c2ccc(Br)s2)c(Br)s1,15%,i,i,21µM*,3%
O=S(=O)(c1ccccc1)N(C1=NCCS1)S(=O)(=O)c1ccccc1,0%,21µM*,i,13%,14%[38.3 µM]
COc1cc2ccc(=O)oc2c(O[C@@H]2O[C@H](CO)[C@@H](O)[C@H](O)[C@H]2O)c1O,8.2µM*!,i,i,16µM*,0%
COc1cc(CNCCCN2CCOCC2)c(Br)cc1OCC(=O)Nc1ccccc1C,u,i,i,15µM*,-1%
COc1ccc(CC(=O)N2CCC(CCC(=O)Nc3ccccc3)CC2)cc1,21%,x,x,23µM*,0%
COc1ccc(-c2oc3cccnc3c2/C=C/c2ccc(OC)c(OC)c2)cc1,1.6µM*,i,i,u,1%
Cc1cc(/C=C2\C(=N)N3N=C(CC(=O)N4CCOCC4)SC3=NC2=O)c(C)n1Cc1ccccc1,-7%,i,i,18µM*,-1%
COc1ccc(OC)c(-n2nnnc2SCC(=O)NCCc2ccccc2)c1,7.3µM*,u,i,5.8µM*,2%[38.3 µM]
CCN(CC)S(=O)(=O)c1cccc(-c2nnc(SCCOc3ccc(Cl)cc3)o2)c1,18%,u,u,20%,-1%
CCc1ccccc1NC(=O)CNC(=O)c1cccc(S(=O)(=O)N2CCN(Cc3ccccc3)CC2)c1,5%,16µM*,u,8%,-1%
COc1ccc(/C=C2\SC(=S)N(CCCC(=O)N3CCN(C)CC3)C2=O)cc1OC,-5%,i,i,-8%,-2%
CCOC(=O)C1(Cc2cccc(OC)c2)CCN(Cc2ccccc2OC)CC1,-1%,u,i,6%,8%
O=C(COC(=O)c1ccccc1[N+](=O)[O-])NCCCc1ccccc1,-15%,i,i,18µM*,0%
SMILES,SW480 rereplic,KB-V1 MDR tox,KB-3-1 cytotox,MCF10A rereplic,PINK1 modulator
COc1cc(OC)c2c(=O)c(-c3ccccc3)coc2c1,x,x,x,x,0%
COc1ccc(C2=NN(C(=O)COC(=O)c3ccc(S(C)(=O)=O)c([N+](=O)[O-])c3)C(c3ccco3)C2)cc1 (stereo not drawn),12µM*,u,u,u,-6%
COC(=O)C[C@H]1C[C@H]2c3cc(NC(=O)Nc4ccc(F)cc4)ccc3O[C@H]2[C@@H](CO)O1,x,i,i,x,0%
O=C(c1ccc2c(c1)OCCO2)C1CCN(C(=O)Nc2ccc(F)cc2)CC1,13%,23µM*,i,4%,1%
CCN(CC)c1ccc(/C=N/NC(=S)NC)c(O)c1,-5%,i,9.2µM*,1.3µM*,-1%
COC(=O)[C@@]1(Sc2ccc(C)cc2)CC(=O)N(c2ccccc2)[C@@H]1c1ccccc1,x,16µM*,u,x,-1%
Cc1cc(C(=O)NC2CCCc3c2cnn3-c2ccc(C)c(C)c2)nc(C)n1 (stereo not drawn),-21%,u,i,8%,3%
CC(=O)c1c(C)nn(CC(O)COc2ccc3c(c2)CCC3)c1C (stereo not drawn),7%,10µM*,i,-2%,x
CO/N=C/c1ccc(OC)c(Oc2nc(OC)cc(OC)n2)c1,18µM*,i,18µM*,16µM*,8%
COc1ccc2oc(C)c(C(=O)c3ccc([N+](=O)[O-])cc3)c2c1,-20%,15µM*,u,u,-3%
O=C(Nc1ccc(Cl)c([N+](=O)[O-])c1)c1ccc(NCCCN2CCOCC2)c([N+](=O)[O-])c1,2.9µM*,4.6µM*,i,u,4%[38.3 µM]
Cc1cccc(OCCNc2cc(N3CCN(C)CC3)ccc2[N+](=O)[O-])c1,u,16µM*,u,25%,6%
COc1ccc(S(=O)(=O)Nc2ccc3c(c2)C(=O)N([C@H](C)CO)C[C@H](C)[C@@H](CN(C)S(=O)(=O)c2ccc(F)cc2)O3)cc1,9%,i,i,10%,-1%
CCCCC(=O)NC(c1cccc([N+](=O)[O-])c1)c1ccc2cccnc2c1O (stereo not drawn),u,u,u,u,2%
CNC(=O)C[C@@H](N)C(=O)N[C@@H](C(=O)N[C@@H]1C(=O)N2[C@@H]1SC(C)(C)[C@@H]2C(=O)O)c1ccc(O)cc1,-2%,x,x,0%,x
CCC(C)c1ccc(NC(=O)Nc2cnccn2)cc1 (stereo not drawn),3.3µM*,u,3.3µM*,5.8µM*,9%
O=C(Nc1ncc([N+](=O)[O-])s1)c1cccc([N+](=O)[O-])c1,1%,u,i,1%,14µM*
Cc1ccc(C(=O)N(CC(=O)NC2CCCC2)c2ccccc2C)s1,1%,i,i,2%,-1%
Cn1c(/C(C#N)=C(\O)c2cc(Cl)sc2Cl)nc2ccccc21,-14%,i,i,13%,8%
COCCn1c(SCC(=O)Nc2ccc3[nH]c(=O)[nH]c3c2)nc2ccccc2c1=O,-7%,i,i,1%,-1%
CN(C)c1ccc(-c2ccc3ncnc(NC4CC4)c3c2)cc1,x,x,x,x,6%
